Screens deposited in PubChem by National Center for Advancing Translational Sciences (NCATS).
NPC1 prom act: qHTS Assay for NPC1 Promoter Activators. hit rate 2.4% among 320,000. Potency, µM (doses to about 9.22 µM), without a hit: at the highest dose activation, usual class: activators. Huh7 NPC1 promoter luciferase reporter, 24 h. AID 485313, 2010; note: % of control where 0% means no effect; nearly all actives have a fitted effect of over 60% in size
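Luminescence read-out of NPC1 promoter-driven luciferase in stably transfected Huh7 cells; compounds delivered in DMSO and left 24 h at 37C, 5% CO2, qHTS titration format.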
Rab9 promoter act: qHTS Assay for Rab9 Promoter Activators; Huh7 Rab9 promoter-luciferase reporter, luminescence, 24 h; Potency, µM (highest dose often 9.22 µM), for inactives: top-dose activation, negative = inhibition, most hits filed as activators; hit rate 2.8% among 320,000; AID 485297, 2010; note: % of control where 0% means no effect; nearly all actives have a fitted effect of over 60% in size
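Rab9 promoter-driven luciferase in stably transfected Huh7 cells; 1500 cells/well rested 2 h, exposed to compound in DMSO for 24 h at 37 °C, 5% CO2. Luminescence read 10 min after adding luciferase reagent at ambient temperature.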
SMN2 splice enh: qHTS Assay for Enhancers of SMN2 Splice Variant Expression; HEK293 SMN2-luciferase splicing reporter, luminescence, 30-36 h; Potency, µM (top dose mostly 46.1 µM), for inactives: at the top dose activity change, positive = activation, usual class: activators; hit rate 2.8% among 210,000; AID 1458, 2008; note: % of control where 0% means no effect; nearly all actives have a fitted effect of over 55% in size
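HEK293 cells carry an SMN2 minigene-luciferase reporter in which exon 7 inclusion puts luciferase in frame. Cells were seeded at 2000 cells/well, attached for 10-12 hours, then exposed to compounds for 30-36 hours at 37C before ONE-Glo luminescence.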
ELG1 genotoxic: qHTS screen for small molecules that induce genotoxicity in human embryonic kidney (HEK293T) cells expressing luciferase-tagged ELG1; Potency, µM (doses to about 46 µM), for the others: at the top dose activity change, positive = activation, actives largely listed as activators; hit rate 1.3% among 330,000; AID 504466, 2011; HEK293T ELG1-luciferase reporter, luminescence, 16 h; note: % of control where 0% means no effect; nearly all actives have a fitted effect of over 60% in size
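Step 1: seed 2,000 HEK293T ELG1-luciferase cells per well. Step 2: add compound or DMSO, incubate 16 hr at 37 °C. Step 3: ONE-Glo, 30 min at room temperature, read luminescence.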
FLuc modulator: qHTS profiling assay for firefly luciferase inhibitor/activator using purifed enzyme and Km concentrations of substrates (counterscreen for miR-21 project); purified FLuc, Km substrates, luminescence inhibition; Potency, µM (doses to about 57.5 µM), for the others: at the top dose activity change, negative = inhibition, actives largely listed as inhibitors; Luciferin 4-monooxygenase (Photinus pyralis), P08659; hit rate 6.9% among 360,000;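 note: plate controls were vehicle for no effect and reference inhibitor for full effect; nearly all actives have a fitted effect of over 55% in size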
Target sequence (P08659 whole entry, looked up): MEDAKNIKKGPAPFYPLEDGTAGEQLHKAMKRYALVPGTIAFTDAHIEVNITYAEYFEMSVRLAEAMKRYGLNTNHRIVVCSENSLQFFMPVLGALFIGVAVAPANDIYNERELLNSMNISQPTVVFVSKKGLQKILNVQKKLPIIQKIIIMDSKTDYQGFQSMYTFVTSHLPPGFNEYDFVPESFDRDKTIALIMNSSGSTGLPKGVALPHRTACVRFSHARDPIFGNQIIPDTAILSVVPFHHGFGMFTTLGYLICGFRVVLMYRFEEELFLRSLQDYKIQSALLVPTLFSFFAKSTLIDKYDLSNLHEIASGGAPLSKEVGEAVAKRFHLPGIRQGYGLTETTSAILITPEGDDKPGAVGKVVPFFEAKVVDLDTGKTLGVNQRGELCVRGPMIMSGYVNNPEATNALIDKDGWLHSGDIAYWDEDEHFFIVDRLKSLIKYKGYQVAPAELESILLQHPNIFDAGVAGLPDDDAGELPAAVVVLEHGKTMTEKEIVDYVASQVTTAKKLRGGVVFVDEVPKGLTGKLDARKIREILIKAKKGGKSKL
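Purified P. pyralis luciferase (10nM final) with 10uM D-luciferin and 10uM ATP (Km levels) in 50mM Tris acetate pH 7.5, 10mM Mg acetate, 0.01% Tween-20, 0.05% BSA; qHTS 6-point titration, ~60 µM downward; luminescence read.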
p53 reactivator: qHTS assay for re-activators of p53 using a Luc reporter; H1299 p53-A138V BP100-luciferase reporter, luminescence, 24 h; Potency, µM (doses to about 92.2 µM), without a hit: top-dose activity change, positive = activation, usual class: activators; hit rate 0.063% among 320,000; note: % of control where 0% means no effect; nearly all actives have a fitted effect of over 45% in size
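H1299 (p53-null), stable ts p53-A138V + BP100-Luc; 1000 cells/well, Opti-MEM/10% FBS; cpd 4 pt, 1:5; 24 h, 37 deg C, 5% CO2; detection reagent 10 min RT; luminescence.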
* hit, by the source's call. The list is not random: actives were taken first. Their share in the collection is about 7.4%. Calls come from the whole dose curve; as a rule, active = well fitted curve in the direction sought with a large enough effect; inconclusive = small, poorly fitted or top-dose-only effect, or another doubt; inactive = no such curve, though single readings can be large; an effect the other way counts as inactive or inconclusive. Potency is the fitted concentration of half-maximal effect.

`CSc1ncccc1C(=O)Nc1nc(C(C)(C)C)cs1` gave NPC1 prom act 16.5%, Rab9 promoter act 18.0%, ELG1 genotoxic 12.2%, FLuc modulator 16.9µM* and p53 reactivator 3.3%.
For CC1(C)Oc2ccc3ccc(=O)oc3c2CC1=O the results were SMN2 splice enh 4.6%.
Screening O=C(N/N=C/c1ccc(OC(F)F)cc1)c1ccc(Br)cc1 returned NPC1 prom act -1.2%, Rab9 promoter act 2.9%, SMN2 splice enh 19.3%, ELG1 genotoxic 7.0%, FLuc modulator inconclusive and p53 reactivator -2.2%.
`Cc1cccc(-c2noc(-c3cc4ccccc4oc3=O)n2)c1` gave NPC1 prom act 3.16µM*, Rab9 promoter act 2.82µM*, SMN2 splice enh inconclusive, ELG1 genotoxic inconclusive, FLuc modulator 1.35µM* and p53 reactivator inconclusive.
COc1ccc(-c2cc3ccc(OCC(=O)NCC4CCC(C(=O)O)CC4)cc3oc2=O)cc1 (stereo not given) was read as NPC1 prom act 3.16µM*, Rab9 promoter act 4.47µM*, ELG1 genotoxic inconclusive and FLuc modulator 0.953µM*.
`COc1ccc(-c2cc(C(=O)OC3CCOC3=O)c3ccccc3n2)cc1OC` (stereo not given) gave NPC1 prom act 8.7%, Rab9 promoter act -2.5%, SMN2 splice enh -3.5%, ELG1 genotoxic 4.1%, FLuc modulator 13.5µM* and p53 reactivator -1.3%.
`C/C(=C\C1CCCCC1)C(NC(=O)c1cccnc1)c1ccc(-c2ccccc2)cc1` (stereo not given) gave SMN2 splice enh -26.9%.
Screening COc1ccc(CNC(=S)N/N=C(/C)c2ccccc2)cc1 returned NPC1 prom act inconclusive, Rab9 promoter act inconclusive, ELG1 genotoxic 18.3µM*, FLuc modulator 7.57µM* and p53 reactivator 28.2µM*.
Screening O=C(Cc1ccc(Cl)cc1)N/N=C/c1cccc(O)c1 returned NPC1 prom act 0.3%, Rab9 promoter act 0.0%, ELG1 genotoxic -0.2% and FLuc modulator 1.2%.
`COc1ccc(C(=O)/C=C/c2ccc(OC)c(COc3ccccc3F)c2)cc1` gave NPC1 prom act -0.5%, Rab9 promoter act -2.1%, SMN2 splice enh -45.7%, ELG1 genotoxic -1.1%, FLuc modulator inconclusive and p53 reactivator -8.1%.
N#C/C(=C\c1ccc(N2CCOCC2)o1)C(=O)NCC1CCCO1 (stereo not given) was read as NPC1 prom act -36.1%, Rab9 promoter act -28.3%, ELG1 genotoxic 1.1%, FLuc modulator -0.4% and p53 reactivator 2.4%.
`COc1ccc(CCc2nc(-c3ccc(-n4cccc4)cc3)no2)cc1` gave NPC1 prom act -2.5%, Rab9 promoter act -14.2%, SMN2 splice enh -35.2%, ELG1 genotoxic -5.7%, FLuc modulator 1.4% and p53 reactivator 2.7%.
For CC(C)NC(=O)N1CC[C@@]2(CCCN(C(=O)Oc3ccccc3)C2)C1 the results were SMN2 splice enh -11.2%.
`O=C(Nc1ccc(-c2nc3ccccc3o2)cc1)c1cccnc1` gave NPC1 prom act 2.24µM*, Rab9 promoter act 1.58µM*, SMN2 splice enh 8.91µM*, ELG1 genotoxic inconclusive, FLuc modulator 2.69µM* and p53 reactivator 9.4%.
For COc1ccc(/C=C/C(=O)c2ccc(O)cc2)cc1COc1ccc(F)cc1 the results were NPC1 prom act -2.4%, Rab9 promoter act 2.5%, ELG1 genotoxic -1.1%, FLuc modulator 15.1µM* and p53 reactivator -26.5%.
`COc1cccc(/C=C/C(=O)Nc2ccc3c(c2)OCCO3)c1OC` gave NPC1 prom act 0.398µM*, Rab9 promoter act 0.398µM*, SMN2 splice enh 2.82µM*, ELG1 genotoxic 1.3µM*, FLuc modulator 0.757µM* and p53 reactivator -7.5%.
Screening Cc1nn(-c2ccc(N3CCCCC3)nn2)c(C)c1CCC(=O)Nc1ccc(F)cc1F returned FLuc modulator 15.1µM*.
For Oc1cccc(/C=N/Nc2nn3cnnc3c3ccccc23)c1 the results were NPC1 prom act 15.0%, Rab9 promoter act 8.9%, ELG1 genotoxic -2.6%, FLuc modulator 8.49µM* and p53 reactivator 1.5%.
